Source: the supplement of paper PMC6522484
± gives the standard deviation of the averaged measurements.

Columns and labels:
DLD1 [1] = experiment: cell viability (CellTiter-Glo) relative to plate median (fraction of plate median); higher = more viable cells; settings: 5 µM; treatment time 24 h; reporter: 7TFP
Procedure, shortened: (§1)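 Each entry is a luminescence signal normalised to the plate median, averaged over independent replicates. The replicate count was two, and the cells were colorectal cancer lines with stable lentiviral TCF/Wnt firefly luciferase reporters exposed to library compounds at a final 5 µM for 24 h. Firefly luciferase and CellTiterGlo were measured on parallel plates.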

HCT116 = experiment: as above; settings: 5 µM; treatment time 24 h; reporter: TCF4/Wnt
Procedure, shortened: as §1

SW480 [2] = experiment: as above; settings: 5 µM; treatment time 24 h; reporter: 7TFP
Procedure, shortened: as §1

DLD1 [3] = experiment: TCF/Wnt firefly luciferase reporter signal relative to plate median (fraction of plate median); higher = higher Wnt reporter signal; settings: 5 µM; treatment time 24 h; reporter: 7TFP
Procedure, shortened: as §1

SW480 [4] = experiment: as above; settings: 5 µM; treatment time 24 h; reporter: 7TFP
Procedure, shortened: as §1

Row | SMILES | cell viability (DLD1 [1]) | cell viability (HCT116) | cell viability (SW480 [2]) | TCF/Wnt firefly luciferase reporter signal (DLD1 [3]) | TCF/Wnt firefly luciferase reporter signal (SW480 [4])
1 | CN1CCN2c3ccccc3Cc3ccccc3C2C1 (stereo not given) | 1.03 ± 0.053 | 1.08 ± 0.071 | 1.07 ± 0.021 | 1.04 ± 0.083 | 1.08 ± 0.071
2 | CC(C)[C@@H](C)/C=C/[C@@H](C)[C@H]1CC[C@H]2C3=CCC4CC(=O)CC[C@]4(C)[C@H]3CC[C@]12C (stereo not given in full) | 0.975 ± 0.078 | 1.07 ± 0.05 | 1.08 | 1.06 ± 0.071 | 1.06 ± 0.021
3 | COc1ccc(C(=O)CC(=O)O)c2c1C=CC(C)(C)O2 | 1 ± 0.013 | 0.978 ± 0.19 | 0.961 ± 0.098 | 0.991 ± 0.056 | 0.859 ± 0.042
4 | NS(=O)(=O)c1cc2c(cc1Cl)N=C(CSCc1ccccc1)NS2(=O)=O | 0.974 ± 0.079 | 1.08 ± 0.014 | 0.974 ± 0.066 | 0.861 ± 0.04 | 1.03 ± 0.042
5 | O=C(O)CCc1nc(-c2ccccc2)c(-c2ccccc2)o1 | 0.846 ± 0.15 | 0.999 ± 0.13 | 0.963 ± 0.02 | 0.915 ± 0.03 | 0.952 ± 0.032
6 | O=CN(O)CCCC(NC(=O)C(CO)NC(=O)C1COC(c2ccccc2O)=N1)C(=O)NCCC(=O)NC1CCCN(O)C1=O (stereo not given) [Oxachelin hydrate] | 1.09 ± 0.13 | 1.11 ± 0.12 | 1.02 ± 0.05 | 1.2 ± 0.014 | 0.946 ± 0.16
7 | COc1cc(OC)c2c(=O)c(-c3ccccc3)coc2c1 | 0.989 ± 0.0028 | 1.04 ± 0.12 | 1.025 ± 0.0071 | 1.09 ± 0.064 | 1.1 ± 0.05
8 | O=C(O)CCCC[C@@H]1SC[C@@H]2NC(=O)N[C@@H]21 | 1.03 ± 0.063 | 0.954 ± 0.04 | 0.948 ± 0.0042 | 0.982 ± 0.022 | 0.963 ± 0.0042
9 | CC1(C)NC(=O)N(c2ccc([N+](=O)[O-])c(C(F)(F)F)c2)C1=O | 1.05 ± 0.084 | 0.983 ± 0.052 | 1 ± 0.042 | 1.02 ± 0.014 | 0.961 ± 0.044
